Assay results: PubChem BioAssay
Unmarked numbers belong to inactive results.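 Rule for the calls, unless noted: active = viability increase at or above a cutoff of the median across tested compounds plus 3 SD (cut at about 8.5% in these data, passing the limit was not always enough); inconclusive = some gains above the cutoff, reason not given; inactive = the rest.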 Results filed as inconclusive are left out.

Assay: doxorubicin toxicity protection in MRP-1 cells – H69AR cells, CellTiter-Glo, duplicate, MRP-1 activator project, pilot screen (AID 807);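 note: compound pretreatment 18-22 h then 72 h combined with doxorubicin; 0% = doxorubicin alone and 100% = vehicle without doxorubicin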
Conditions: H69AR viability with doxorubicin, CellTiter-Glo luminescence; at 10 µM; stronger effect = higher value

Row | Compound | viability increase [%]
1 | COc1ccc(C2C(C(=O)N3CCOCC3)CCC(=O)N2c2cc(OC)c(OC)c(OC)c2)cc1 (stereo not given) | -0.09
2 | COc1ccccc1C(=O)Nc1nnc(-c2ccc3c(c2)CCCC3)o1 | -0.59
3 | CCc1ccc(NC(=O)C2CC=CCC2C(=O)O)cc1 (stereo not given) | 0.72
4 | O=C(Cn1cc2c(n1)CCCCC2)Nc1ccc(F)cc1F | 0.49
5 | Nc1c(C(=O)c2ccc(Br)s2)oc2ccccc12 | -5.46
6 | O=C1c2ccccc2C(Nc2cccnc2)N1Cc1ccc2c(c1)OCO2 (stereo not given) | -2.21
7 | Cn1c(Cn2c(=O)sc3ccccc32)nnc1SCC(=O)N1CCCCCC1 | -0.71
8 | CCS(=O)(=O)N1CCN(Cc2nc3ccccc3c(=O)[nH]2)CC1 | 0.44
9 | Cc1cccc(OCc2nnc(SCC(=O)NCCc3ccccc3)o2)c1 | -1.67
10 | CC(=O)Nc1ccc(NC2(C)C(=O)c3ccccc3C2=O)cc1 | -1.88
11 | COC(=O)c1cn(C(C)C(=O)NCc2ccco2)c2ccccc12 (stereo not given) | -0.53
12 | O=C1N2CN(C(c3ccccc3)c3ccccc3)CN=C2SC1(CO)CO | -2.69
13 | CC(C)N1C(=O)CCC1C(=O)NCc1ccccc1Cl (stereo not given) | -2.27
14 | O=C(COC(=O)c1ccc(S(=O)(=O)NCc2ccco2)cc1)Nc1ccccc1OC(F)F | -2.64
15 | Cn1c(NC(=O)CC(C)(C)C)cc(=O)n(C)c1=O | -0.07
16 | O=C(Nc1ccc2oc(-c3ccccc3)nc2c1)c1ccncc1 | 2.36
17 | Cc1nccn1-c1ncnc2sc3c(c12)CCCC3 | -3.49
18 | O=C(c1ccc2snnc2c1)N1CCCC1 | -0.66
19 | CCC(Oc1ccccc1)C(=O)Nc1cc(C)on1 (stereo not given) | -0.57
20 | Cc1cc(C)n(Cc2ccccc2F)c(=O)c1C#N | -1.4

Row | Compound | viability increase [%]
21 | CC(=O)C1=C(O)C(=O)N(CC(=O)O)C1c1ccccc1Cl (stereo not given) | -0.3
22 | O=C(C(c1ccccc1)c1ccccc1)N1CCOCC1 | -1.34
23 | Cc1cccc(N2CCN(C(=O)C3CCCN(S(=O)(=O)c4cccc5cccnc45)C3)CC2)c1C (stereo not given) | -4.58
24 | O=C(Cn1cc2c(n1)CCCCC2)N1CCCCC1 | -0.82
25 | c1ccc(OCc2nn3c(-c4ccccn4)nnc3s2)cc1 | 0.02
26 | Cc1ccc(Cl)cc1N1CCN(C(=O)CCC(=O)O)CC1 | -1.08
27 | Clc1ccc(-c2nc(-c3ccccn3)no2)cc1Cl | -4.17
28 | O=C(c1ccccc1)c1cccc(NC(=O)c2ccco2)c1 | -3.35
29 | Cc1noc(NS(=O)(=O)c2ccc(NC(=O)CCn3c(=O)oc4ccccc43)cc2)c1C | -1.22
30 | Cc1noc(C)c1CSCC(=O)OCC(=O)NC1CCCCC1 | 0.39
31 | O=C(CCc1nc2ccccc2[nH]1)NCc1ccc2c(c1)OCO2 | -2.13
32 | Nc1c(Br)cc(Br)c(N2CCCC2=O)c1Br | -2.68
33 | C1=C(N2CCOCC2)/C(=C/c2nc3ccccc3[nH]2)CC1 | -4.25
34 | COc1ccc(C(C)(C)C)cc1NC(=O)COC(=O)c1cnc(C)cn1 | -2.09
35 | COc1ccccc1NC(=O)Nc1ccc(Br)cn1 | -2.09
36 | Cc1onc(-c2ccccc2Cl)c1C(=O)N(C)C1CCCCC1 | -2.42
37 | CSC1=N/C(=C\c2ccccc2F)C(=O)S1 | -2.19
38 | Cc1nc2cc(-c3cccc(F)c3)nn2c(C)c1CCC(=O)N1CCN(c2ccccn2)CC1 | -1.74
39 | COC(=O)c1c(NC(=O)CCN2CCOCC2)sc2c1CCCC2 | -6.91
40 | CCOCCCNC(=O)C(NC(=O)CNC(C)=O)c1ccc(Cl)cc1 (stereo not given) | -0.33

Assay: viability of HCT116 without oncogenic beta-catenin – human colon tumor cells, pilot screen (AID 823;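 active = cell viability at or below a set limit in both duplicate runs, the limit being the all-compound median minus 4 SD, cut at about 23% in these data, passing the limit was not always enough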;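 note: 0% = wells killed by 20 µM Hyamine and 100% = untreated DMSO cell wells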)
Conditions: HCT116 beta-catenin knockout viability, CellTiter-Glo, 60 h; at 10 µM; stronger effect = lower value

Row | Compound | viability [%]
41 | COc1ccc(C2C(C(=O)N3CCOCC3)CCC(=O)N2c2cc(OC)c(OC)c(OC)c2)cc1 (stereo not given) | 99.7
42 | COc1ccccc1C(=O)Nc1nnc(-c2ccc3c(c2)CCCC3)o1 | 90.2
43 | CCc1ccc(NC(=O)C2CC=CCC2C(=O)O)cc1 (stereo not given) | 98.1
44 | O=C(Cn1cc2c(n1)CCCCC2)Nc1ccc(F)cc1F | 104
45 | Nc1c(C(=O)c2ccc(Br)s2)oc2ccccc12 | 88.8
46 | O=C1c2ccccc2C(Nc2cccnc2)N1Cc1ccc2c(c1)OCO2 (stereo not given) | 94.1
47 | Cn1c(Cn2c(=O)sc3ccccc32)nnc1SCC(=O)N1CCCCCC1 | 102
48 | CCS(=O)(=O)N1CCN(Cc2nc3ccccc3c(=O)[nH]2)CC1 | 97.5
49 | Cc1cccc(OCc2nnc(SCC(=O)NCCc3ccccc3)o2)c1 | 98
50 | CC(=O)Nc1ccc(NC2(C)C(=O)c3ccccc3C2=O)cc1 | 99.4
51 | COC(=O)c1cn(C(C)C(=O)NCc2ccco2)c2ccccc12 (stereo not given) | 102
52 | O=C1N2CN(C(c3ccccc3)c3ccccc3)CN=C2SC1(CO)CO | 62.9
53 | CC(C)N1C(=O)CCC1C(=O)NCc1ccccc1Cl (stereo not given) | 96
54 | O=C(COC(=O)c1ccc(S(=O)(=O)NCc2ccco2)cc1)Nc1ccccc1OC(F)F | 93.5
55 | Cn1c(NC(=O)CC(C)(C)C)cc(=O)n(C)c1=O | 104
56 | O=C(Nc1ccc2oc(-c3ccccc3)nc2c1)c1ccncc1 | 79.7
57 | Cc1nccn1-c1ncnc2sc3c(c12)CCCC3 | 95.3
58 | O=C(c1ccc2snnc2c1)N1CCCC1 | 99.7
59 | CCC(Oc1ccccc1)C(=O)Nc1cc(C)on1 (stereo not given) | 108
60 | Cc1cc(C)n(Cc2ccccc2F)c(=O)c1C#N | 105

Row | Compound | viability [%]
61 | CC(=O)C1=C(O)C(=O)N(CC(=O)O)C1c1ccccc1Cl (stereo not given) | 104
62 | O=C(C(c1ccccc1)c1ccccc1)N1CCOCC1 | 100
63 | Cc1cccc(N2CCN(C(=O)C3CCCN(S(=O)(=O)c4cccc5cccnc45)C3)CC2)c1C (stereo not given) | 30.5
64 | O=C(Cn1cc2c(n1)CCCCC2)N1CCCCC1 | 98.5
65 | c1ccc(OCc2nn3c(-c4ccccn4)nnc3s2)cc1 | 104
66 | Cc1ccc(Cl)cc1N1CCN(C(=O)CCC(=O)O)CC1 | 95.6
67 | Clc1ccc(-c2nc(-c3ccccn3)no2)cc1Cl | 72.6
68 | O=C(c1ccccc1)c1cccc(NC(=O)c2ccco2)c1 | 92.5
69 | Cc1noc(NS(=O)(=O)c2ccc(NC(=O)CCn3c(=O)oc4ccccc43)cc2)c1C | 97.7
70 | Cc1noc(C)c1CSCC(=O)OCC(=O)NC1CCCCC1 | 97.1
71 | O=C(CCc1nc2ccccc2[nH]1)NCc1ccc2c(c1)OCO2 | 97.8
72 | Nc1c(Br)cc(Br)c(N2CCCC2=O)c1Br | 92.6
73 | C1=C(N2CCOCC2)/C(=C/c2nc3ccccc3[nH]2)CC1 | 78.9
74 | COc1ccc(C(C)(C)C)cc1NC(=O)COC(=O)c1cnc(C)cn1 | 97.3
75 | COc1ccccc1NC(=O)Nc1ccc(Br)cn1 | 92.6
76 | Cc1onc(-c2ccccc2Cl)c1C(=O)N(C)C1CCCCC1 | 46.5
77 | CSC1=N/C(=C\c2ccccc2F)C(=O)S1 | 102
78 | Cc1nc2cc(-c3cccc(F)c3)nn2c(C)c1CCC(=O)N1CCN(c2ccccn2)CC1 | 87.2
79 | COC(=O)c1c(NC(=O)CCN2CCOCC2)sc2c1CCCC2 | 88.4
80 | CCOCCCNC(=O)C(NC(=O)CNC(C)=O)c1ccc(Cl)cc1 (stereo not given) | 102
